Source: PubChem (National Center for Advancing Translational Sciences (NCATS))
Imprint erasure = induces erasure of genomic imprints in mouse ES cells. mouse ES Peg3-LacZ reporter, beta-gal luminescence, 40 h. Potency, µM (highest dose often 60.7 µM), for inactives: at the top dose activity change, positive = activation, actives largely listed as activators. 0.02% of 110,000 active. AID 1948
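Imprint erasure is scored as LacZ activity from the silenced maternal Peg3 allele in feeder-free female ES cells cultured 40 h with LIF. Luminescence is normalized to in-plate negative controls and fitted to the Hill equation.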
p53ts 32C kill = kills p53ts cells at the permissive temperature. H1299-p53A138V at 32C, ATP luminescence viability, 24 h. Potency, µM (series often up to 46.1 µM), without a hit: at the highest dose activity change, negative = cytotoxicity, hits mostly cytotoxic. 0.93% of 130,000 active. AID 924;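 further: 0% = DMSO and -100% = full killing by reference compound; nearly all actives have a fitted effect of over 55% in size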
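ATP-content luminescence (ATPlite) read-out after 24 h compound exposure at 32C in H1299-p53A138V cells (600/well). Tested up to 46 uM. Normalized to DMSO (0%) and 100 uM tamoxifen (100% killing); Hill-fit AC50.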
p53ts 39C tox = cytotoxicity in p53ts cells at nonpermissive temperature. H1299-p53A138V viability at 39C, ATP luminescence, 24 h. Potency, µM (top dose mostly 46.1 µM), without a hit: top-dose activity change, negative = cell killing, actives largely listed as cytotoxic. 1.5% of 130,000 active; further: on the % scale 0 is the no-effect control and ±100 the full control effect; nearly all actives have a fitted effect of over 55% in size
IkB signaling = IkB pathway inhibition in ABC-DLBCL cells; ABC-DLBCL IkBa-CBG/CBR dual luciferase ratio, 4 h; response scale: scaled: untreated 0%, proteasome inhibitor 100%; Potency, µM (highest dose often 57.1 µM), for the others: at the top dose IkBa stabilization activation; 0.04% of 110,000 active; AID 445; active means well fitted curve in the direction sought with a large enough effect in the signal ratio, not every such curve was filed as active; inconclusive means small, poorly fitted or top-dose-only effect, or a change in a side signal; the % refers to the signal ratio;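 further: the direction sought is a rising ratio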
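Luminescence ratio of IκBα-fused green versus native red beetle luciferase in OCI-Ly3 cells, 4 h post-doxycycline with compound; red signal alone, scaled from basal (0%) to zero light (-100%), flagged nonspecific or cytotoxic effects.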
* marks the source's active call; other numbers are inactive results; ? = inconclusive; . = no result given; [ ] = remark or other dose. Only some compounds are listed: those with a hit (about 1.8% of all), similar ones and a draw of the others. Unless noted, the call rests on the fitted dose curve; in most records, active means well fitted curve in the direction sought with a large enough effect; inconclusive means small, poorly fitted or top-dose-only effect, or another doubt; inactive means no such curve, though single readings can be large; an effect the other way counts as inactive or inconclusive. Potency means the concentration at half of the fitted maximal effect.

SMILES	Imprint erasure	p53ts 32C kill	p53ts 39C tox	IkB signaling
Cc1ccccc1C(=O)NCc1ccncc1	.	0%	-17%	0%
CC(C)c1ccc(C2N=C(N)Nc3nc4ccccc4n32)cc1 (configuration not stated)	-6%[10.9 µM]	2%	10µM*	?
CCN1CCN(c2cc(C)c3cc(NC(=O)Cc4ccc(OC)c(OC)c4)ccc3n2)CC1	-17%	-7%	-9%	0%
Cc1cccc(C)c1OCCCn1c(CCNC(=O)C2CCCCC2)nc2ccccc21	-17%[10.9 µM]	?	16µM*	?
CCN(CC)CC(=O)N(CC(=O)Nc1c(C)cc(C)cc1C)C1CCCCC1	4%	-7%	16%	1%
NC(=NC1C2CC3CC(C2)CC1C3)Nc1ccc(I)cc1 (configuration not stated)	-10%	-8%	25µM*	1%
CCc1ccccc1S(=O)(=O)Cc1ccc(C(=O)NC(C)C)o1	-16%	-2%	2%	0%
COc1nc(C)ccc1-c1noc(-c2ccccn2)n1	-76%	10µM*	10µM*	-4%
CN(C)c1ccc(-c2cc(N(C)Cc3ccco3)ncn2)cc1	-39%	13µM*	13µM*	-2%[11.4 µM]
CC1(C)CC(=O)CC(=Nc2ccc3[nH]c(=O)[nH]c3c2)C1	3%	-6%	-1%	3%
COc1ccc(-n2nnnc2S(=O)(=O)CC(=O)N2CCCCC2)cc1	-35%	20µM*	?	?
COc1ccc(Nc2nc(N)c3cc(OC)c(OC)cc3n2)cc1	-39%[10.9 µM]	?	13µM*	?
COc1ccc(-c2cn3c4c(sc3n2)CCCC4)cc1	-54%	6.3µM*	5µM*	2%
O=C(NCC(=O)N(c1cccnc1)C(C(=O)NC1CCCC1)c1ccco1)c1cccs1 (configuration not stated)	22%	-4%	6%	1%
CN(C)c1ccc(-c2nc3ccccc3n2C)cc1	-92%	1.6µM*	0.79µM*	?
CCCC1=Nc2cc(C(=O)NCCOC)ccc2Sc2ccccc21	-20%[10.9 µM]	2%	-14%	?
CCn1c(=O)c(C(=O)Nc2ccc(C(C)=O)cc2)nc2ccccc21	2%[10.9 µM]	10µM*	13µM*	2%
Clc1ccccc1OCc1nc(-c2ccccn2)no1	-77%	?	?	?
CC(=O)c1ccc2c(c1)N(CCCN1CCC(CCO)CC1)c1ccccc1S2	-9%[16.8 µM]	.	.	-2%[25.6 µM]
COc1ccc(C)cc1NC(=O)c1c2c(nc3ccccc13)C(=O)N(C1CCCCC1)C2	-8%[10.9 µM]	-22%	10µM*	?
O=C(CSc1nc2c([nH]c3ccccc32)c(=O)n1-c1ccc(Cl)cc1)NC1CCCCC1	-11%[10.9 µM]	4%	10µM*	?
COc1ccc(C(C)=O)cc1COC(=O)c1cnc(C)cn1	16µM*	3%	3%	-3%
c1c2c(cc3sc(N4CCOCC4)nc13)OCO2	-89%	10µM*	?	6%
COc1ccc(C(=O)N=c2nc3ccccn3s2)cc1	-73%	0.79µM*	0.32µM*	?
COc1ccc2nc(Nc3nc(C)c(CCC(C)C)c(=O)[nH]3)nc(C)c2c1	-9%	18%	13%	6%
SMILES	Imprint erasure	p53ts 32C kill	p53ts 39C tox	IkB signaling
CCCN(C(=O)c1cc2c(s1)-c1ccccc1SC2)c1ccccc1F	-10%[10.9 µM]	-3%	25µM*	?
CCSc1nnc(NC(=O)c2cnccn2)s1	-2%	-4%	-4%	-3%
Cc1cc(NC(=O)CCCSc2nc(-c3ccco3)cc(C(F)(F)F)n2)no1	-8%	-25%	-11%	2%
Cc1cc(C)cc(OCCSc2nc(-c3ccc(C(C)(C)C)cc3)nc3cc(=O)[nH]n23)c1	-6%[10.9 µM]	?	?	5%
Cc1ccc(C)c(N2CCN(C(=O)c3cc4c(=O)n(Cc5cccnc5)ccc4nc3C)CC2)c1	18%[10.9 µM]	3%	-12%	?
COc1ccc(-c2noc(-c3ccccc3-c3ccccc3)n2)cc1OC	-16%	10%	-1%	2%
Cc1cccc(C)c1Nc1c(-c2ccc(N3CCOCC3)cc2)nc2ncccn12	-14%[10.9 µM]	18%	-14%	-2%
CC(=O)c1ccc(N2CCN(S(=O)(=O)c3ccc4c(c3)C(C)(C)C(=O)N4)CC2)cc1	-9%[10.9 µM]	-13%	1%	?
C/C(=N\Nc1nc2ccccc2[nH]1)c1cc2ccccc2o1	.	16µM*	13µM*	.
O=C(c1cc(-c2ccc(Cl)cc2)on1)N1CCOCC1	-66%	10µM*	13µM*	?
CN(C)CCCN1C(=O)C(=O)/C(=C(/O)c2ccncc2)C1c1ccccc1 (configuration not stated)	-2%	-1%	4%	3%
Cc1cc(C)nc(SC2=CS(=O)(=O)c3ccccc32)n1	-27%	-30%	?	?
COc1ccc(NC(=O)c2cnc[nH]2)cc1	-20%[10.9 µM]	7.9µM*	13µM*	2%
Cc1nn2c(=O)cc(COC(=O)c3cccc(NC(=O)COc4ccc(C)c(C)c4)c3)nc2s1	-30%[10.9 µM]	-15%	-21%	?
COc1cc(C(=S)N2CCOCC2)ccc1OC(=O)c1cc([N+](=O)[O-])cc([N+](=O)[O-])c1	.	.	-7%	.
O=C(/C=C/c1cn(CC(O)CN2CCCCCC2)c2ccccc12)c1ccccc1 (configuration not stated)	-11%[10.9 µM]	-13%	?	?
CCOC(=O)c1ccc(N=c2sc(C(=O)OC)cc(=O)n2CCCN2CCOCC2)cc1	-31%	18%	105%	?
COc1ccc(NC(=O)Cn2c(=O)n(-c3ccccc3)c(=O)c3c4c(sc32)CCCC4)cc1	8%[10.9 µM]	?	25µM*	?
CCCCNC(=O)CCC(=O)NNc1nc2ccccc2c2nc(-c3ccccc3)nn12	?	-2%	13µM*	3%
Oc1c(I)cc(I)c2cccnc12	-34%	?	7.9µM*	.
CCn1c(=O)cc(C(=O)OC)sc1=Nc1ccc(F)c(F)c1	-39%	20µM*	17%	?
COc1ccc(OC)c2sc(N3CCN(C(=O)C(C)(C)C)CC3)nc12	-8%[10.9 µM]	16µM*	7.9µM*	-2%
CNc1nc2sc3c(c2c(=O)n1C)CC(C)(C)SC3	6%	14%	3%	-2%
O=C1N=C(N2CCOCC2)S/C1=C1\C(=O)N(Cc2ccccc2)c2ccc(Br)cc21	-8%	8%	15%	1%
COc1ccc(CNCCC(c2ccc3c(c2)OCO3)c2ccccc2OC)cc1 (configuration not stated)	-22%[10.9 µM]	?	16µM*	?
CN(CCc1ccc(Cl)c(Cl)c1)CCN1CCCCCC1	-22%	?	16µM*	0%
O=[N+]([O-])c1ccc(O)c(/C=N/Nc2ccccn2)c1	.	-22%	5.6µM*	.
COc1ccc2[nH]c3nc(SCc4nnc(-c5ccccc5)o4)nnc3c2c1	-16%	-3%	-24%	1%
